Experimental data published in PubChem BioAssay (NCATS).
Results filed as inconclusive are left out. The source made the active and inactive calls. Calls follow the shape of the dose curve; as a rule, active = well fitted curve in the direction sought with a large enough effect; inconclusive = small, poorly fitted or top-dose-only effect, or another doubt; inactive = no such curve, though single readings can be large; an effect the other way counts as inactive or inconclusive.

Experiments:
HACAT = test: qHTS assay to identify novel small-molecules to repurpose for Merkel cell carcinoma treatment (AID 1296009); settings: MCC and control cell lines, CellTiter-Glo viability, 72 h; at 44.8 µM (top of the series) unless noted; also: nearly all actives have a fitted effect of over 60% in size
In short: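 qHTS format: cells treated with library compounds in DMSO across 8 (NPC) or 11 (MIPE) concentrations. Readout after 72 hr at 37 degree celsius was CellTiter-Glo luminescence.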

C33A = test: Primary qHTS to identify gynecologic anti-cancer compounds using libraries of approved drugs and bioactive compounds (AID 1345084); settings: Gynecologic cancer cell panel viability, ATPlite luminescence, 48 h; series mostly up to 57.5 µM; also: % is scaled to controls: 0 for no effect and ±100 for the full control effect; nearly all actives have a fitted effect of over 55% in size
In short: (§1)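 Measured: luminescence after ATPlite addition (15 min, RT). Exposure: 48 h, 37 C, 5% CO2.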

CAOV3 = test: as above; settings: Gynecologic cancer cell panel viability, ATPlite luminescence, 48 h; series mostly up to 57.5 µM
In short: as §1

CASKI = test: as above; settings: Gynecologic cancer cell panel viability, ATPlite luminescence, 48 h; series mostly up to 57.5 µM
In short: as §1

Es-2 = test: as above; settings: Gynecologic cancer cell panel viability, ATPlite luminescence, 48 h; series mostly up to 57.5 µM
In short: as §1

HeLa = test: as above; settings: Gynecologic cancer cell panel viability, ATPlite luminescence, 48 h; series mostly up to 57.5 µM
In short: as §1

Hek293T = test: as above; settings: Gynecologic cancer cell panel viability, ATPlite luminescence, 48 h, control line for the selectivity index; series mostly up to 57.5 µM
In short: as §1

JEG-3 = test: as above; settings: Gynecologic cancer cell panel viability, ATPlite luminescence, 48 h; series mostly up to 57.5 µM
In short: as §1

CC(C)N(CCCNC(=O)Nc1ccc(C(C)(C)C)cc1)C[C@H]1O[C@@H](n2ccc3c(N)ncnc32)[C@H](O)[C@@H]1O
inactive: outcome (HACAT) | Potency (C33A) | Potency (CAOV3) | outcome (CASKI) | Potency (Es-2) | Potency (HeLa) | Potency (Hek293T) | Potency (JEG-3)

CC1CCC2C(C)(C)[C@H](O)CC[C@]2(C)C12Cc1c(O)cc3c(c1O2)CN(C(CCC(=O)O)C(=O)O)C3=O (stereo partly drawn)
inactive: outcome (HACAT) inactive [at 17.4 µM] | Potency (C33A) | Potency (CAOV3) | outcome (CASKI) | Potency (Es-2) | Potency (HeLa) | Potency (Hek293T) | Potency (JEG-3)

COc1ccnc(CCc2nc3ncccc3[nH]2)c1
inactive: outcome (HACAT) | Potency (C33A) | Potency (CAOV3) | outcome (CASKI) | Potency (Es-2) | Potency (HeLa) | Potency (Hek293T) | Potency (JEG-3)

NC(=O)C(O[C@@H]1O[C@H](CO[C@@H]2O[C@H](CO)[C@@H](O)[C@H](O)[C@H]2O)[C@@H](O)[C@H](O)[C@H]1O)c1ccccc1 (stereo partly drawn)
inactive: outcome (HACAT) inactive [at 17.4 µM] | Potency (C33A) | Potency (CAOV3) | outcome (CASKI) | Potency (Es-2) | Potency (HeLa) | Potency (Hek293T) | Potency (JEG-3)

C/C(=C\CC[C@H](CO)[C@@H]1CC[C@]2(C)C3=C(CC[C@@]12C)[C@@]1(C)CCC(=O)C(C)(C)C1CC3)C(=O)O (stereo partly drawn)
inactive: outcome (HACAT) inactive [at 17.4 µM] | Potency (C33A) | Potency (CAOV3) | outcome (CASKI) | Potency (Es-2) | Potency (HeLa) | Potency (Hek293T) | Potency (JEG-3)

COC(=O)C1=COC(OC2OC(CO)C(O)C(O)C2O)C2C(COC(=O)/C=C/c3ccc(O)c(O)c3)C(O)C(O)C12 (stereo not drawn)
inactive: outcome (HACAT) inactive [at 17.4 µM] | Potency (C33A) | Potency (CAOV3) | outcome (CASKI) | Potency (Es-2) | Potency (HeLa) | Potency (Hek293T) | Potency (JEG-3)

CCC(C)/C=C(C)/C=C/C1=CC2=C(Cl)C(=O)C(C)(OC(C)=O)C(=O)C2=CN1C(CC(=O)O)C(=O)O (stereo not drawn)
inactive: outcome (HACAT) inactive [at 17.4 µM] | Potency (C33A) | Potency (CAOV3) | outcome (CASKI) | Potency (Es-2) | Potency (HeLa) | Potency (Hek293T) | Potency (JEG-3)

C=CCC/C=C/C#CCCCCCCCC[C@H]1C(=O)O[C@H](C)[C@@H]1O
inactive: outcome (HACAT) | Potency (C33A) | Potency (CAOV3) | outcome (CASKI) | Potency (Es-2) | Potency (HeLa) | Potency (Hek293T) | Potency (JEG-3)

OC[C@H]1O[C@@H](Oc2cc(O)cc(-c3cc4ccc(O[C@@H]5O[C@H](CO)[C@@H](O)[C@H](O)[C@H]5O)cc4o3)c2)[C@H](O)[C@@H](O)[C@@H]1O
inactive: outcome (HACAT) inactive [at 17.4 µM] | Potency (C33A) | Potency (CAOV3) | outcome (CASKI) | Potency (Es-2) | Potency (HeLa) | Potency (Hek293T) | Potency (JEG-3)

COc1cc(O)cc2c1C(=O)OC(C)C2 (stereo not drawn)
inactive: outcome (HACAT) | Potency (C33A) | Potency (CAOV3) | outcome (CASKI) | Potency (Es-2) | Potency (HeLa) | Potency (Hek293T) | Potency (JEG-3)

CC(=O)NC(C(=O)OC1CCC(C)(C)C2CC=C3C(=O)OCC3C12C)C(C)C (stereo not drawn)
inactive: outcome (HACAT) | Potency (C33A) | Potency (CAOV3) | outcome (CASKI) | Potency (Es-2) | Potency (HeLa) | Potency (Hek293T) | Potency (JEG-3)

C[C@@H]1O[C@@H](O[C@H]2[C@H](O[C@H]3[C@H](O[C@H]4CC[C@@]5(C)C(CC[C@]6(C)C5CC=C5[C@@H]7CC(C)(C)C[C@@H](O)[C@]7(C)CC[C@]56C)C4(C)C)O[C@H](C(=O)O)[C@@H](O)[C@@H]3O)O[C@H](C(=O)O)[C@H](O)[C@@H]2O)[C@H](O)[C@H](O)[C@H]1O (stereo partly drawn)
inactive: outcome (HACAT) inactive [at 9.27 µM] | activity change, negative = cytotoxicity (C33A) -4.31% [at 11.6 µM] | activity change, negative = cytotoxicity (CAOV3) -1.54% [at 11.6 µM] | activity change, negative = cytotoxicity (CASKI) 12.7% [at 11.6 µM] | activity change, negative = cytotoxicity (Es-2) -10.8% [at 11.6 µM] | activity change, negative = cytotoxicity (HeLa) 5.18% [at 11.6 µM] | activity change, negative = cytotoxicity (Hek293T) 6.67% [at 11.6 µM] | activity change, negative = cytotoxicity (JEG-3) -0.21% [at 11.6 µM]

Cc1cccc(-c2nn3c(c2-c2ccnc4ccc(C(N)=O)cc24)CCC3)n1
inactive: outcome (HACAT) | Potency (C33A) | Potency (CAOV3) | outcome (CASKI) | Potency (Es-2) | Potency (HeLa) | Potency (Hek293T) | Potency (JEG-3)

COC1CC(O[C@H]2CC[C@@]3(C)C(=CC[C@]4(O)C3[C@H](O)[C@@H](O)[C@]3(C)[C@@H]([C@H](C)O)CC[C@@]34O)C2)OC(C)C1OC1CC(OC)C(OC2CC(OC)C(OC3OC(C)C(OC4OC(CO)C(O)C(O)C4O)C(OC)C3O)C(C)O2)C(C)O1 (stereo partly drawn)
inactive: outcome (HACAT) inactive [at 9.27 µM] | activity change, negative = cytotoxicity (C33A) 15.5% [at 11.6 µM] | activity change, negative = cytotoxicity (CAOV3) 14.6% [at 11.6 µM] | activity change, negative = cytotoxicity (CASKI) 17.9% [at 11.6 µM] | activity change, negative = cytotoxicity (Es-2) 5.18% [at 11.6 µM] | activity change, negative = cytotoxicity (HeLa) -0.017% [at 11.6 µM] | activity change, negative = cytotoxicity (Hek293T) 8.49% [at 11.6 µM] | activity change, negative = cytotoxicity (JEG-3) -0.832% [at 11.6 µM]

Oc1ccccc1-c1cc(-c2ccccc2F)[nH]n1
inactive: outcome (HACAT) | Potency (C33A) | Potency (CAOV3) | outcome (CASKI) | Potency (Es-2) | Potency (HeLa) | Potency (Hek293T) | Potency (JEG-3)

CC1OC(O[C@H]2CC[C@@]3(C)C(CC[C@]4(C)C3CC=C3C5CC(C)(C)CC[C@]5(C(=O)OC5OC(CO)C(OC6OCC(OC7OCC(O)C(O)C7O)C(O)C6O)C(O)C5O)CC[C@]34C)C2(C)C)C(O)C(O)C1OC1OC(CO)C(O)C(OC2OC(CO)C(O)C(O)C2O)C1O (stereo partly drawn)
inactive: outcome (HACAT) inactive [at 9.27 µM] | activity change, negative = cytotoxicity (C33A) -11.5% [at 6.55 µM] | activity change, negative = cytotoxicity (CAOV3) 2.33% [at 6.55 µM] | activity change, negative = cytotoxicity (CASKI) -4.77% [at 6.55 µM] | activity change, negative = cytotoxicity (Es-2) -1.46% [at 6.55 µM] | activity change, negative = cytotoxicity (HeLa) 1.79% [at 6.55 µM] | activity change, negative = cytotoxicity (Hek293T) -4.99% [at 6.55 µM] | activity change, negative = cytotoxicity (JEG-3) -5.08% [at 6.55 µM]
